# HPGD inh: qHTS Assay for Inhibitors of HPGD (15-Hydroxyprostaglandin Dehydrogenase) | hit rate 4.3% among 150,000 | purified HPGD, NADH fluorescence kinetic, PGE2 substrate | Potency, µM, actives largely listed as inhibitors | 15-hydroxyprostaglandin dehydrogenase [NAD(+)] (Homo sapiens), P15428 | AID 894, 2007
# Target sequence (P15428 whole entry, looked up): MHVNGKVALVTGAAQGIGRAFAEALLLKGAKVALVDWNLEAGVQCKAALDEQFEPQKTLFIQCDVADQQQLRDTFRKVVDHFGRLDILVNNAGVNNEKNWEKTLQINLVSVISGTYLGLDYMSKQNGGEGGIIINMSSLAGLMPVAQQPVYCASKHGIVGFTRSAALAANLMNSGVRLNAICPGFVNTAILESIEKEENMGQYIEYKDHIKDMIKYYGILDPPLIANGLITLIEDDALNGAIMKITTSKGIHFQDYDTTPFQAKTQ
#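 20 nM HPGD preincubated 15 min at room temperature with compound in 50 mM Tris-HCl pH 8, 0.01% Tween 20. Started with 1 mM NAD+ and 30 uM prostaglandin E2; NADH fluorescence (360/450 nm) read 5 times over 30-s intervals, last minus first.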
# PNC assembly inh: High Content Assay for Compounds that inhibit the Assembly of the Perinucleolar Compartment | PC3M PTB-GFP, PNC prevalence imaging, 16 h; active compounds read low | activity change (PNC), negative = inhibition, % at 10 µM | hit rate 3.1% among 140,000 | AID 2417, 2010;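 active = readout at or below -70, meaning at least 70% loss of cells showing the perinucleolar compartment, a nuclear body marking cancer cells; inconclusive = readout between -30 and a set limit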
#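 PC3M cells stably expressing PTB-GFP, 750–1000 cells/well, treated 16 h at 37 °C with compound (23 nl of library stock), in duplicate. After paraformaldehyde fixation and Hoechst stain, imaged at 20x; PNC prevalence scored by image analysis.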
# ALDH1A1 block: qHTS Assay for Inhibitors of Aldehyde Dehydrogenase 1 (ALDH1A1). Purified ALDH1A1, NADH fluorescence, propionaldehyde substrate. Potency, µM (doses to about 75.3 µM), actives largely listed as inhibitors. hit rate 7.3% among 220,000. Aldehyde dehydrogenase 1A1 (Homo sapiens), P00352. AID 1030, 2008
# Numbers stand for hits; 0 = inactive; ? = inconclusive; - = no result shown; [ ] = dose if it differs, or a comment. Sampled rows, rich in hits. Any-hit rate of the full collection: about 11%. Unless noted, calls come from the whole dose curve; as a rule, active = well fitted inhibition curve with a large enough effect (not every such curve was filed as active); inconclusive = small, poorly fitted or top-dose-only effect, or another doubt; inactive = no such curve, though single readings can be large or run the other way.
SMILES,HPGD inh,PNC assembly inh,ALDH1A1 block
S=C(Nc1ccc2c(c1)OCCO2)Nc1ccc2c(c1)OCO2,-,-,22µM
CC(=O)Nc1ccc(NC(=O)CSC2=NCCS2)cc1,0,0,?
Cc1ccc(C(=O)c2ccc([N+](=O)[O-])cc2)cc1,0,0,0
CC(C)C(=O)N(Cc1cc2ccccc2[nH]c1=O)C(C)(C)C,0,0,0
COC(=O)[C@@H]1C[C@@]2(O)[C@@H](O)[C@@H](O)[C@@H](O)C[C@H]2N1CC(c1ccccc1)c1ccccc1,0,-,0
COc1ccc(C2CC2/C(C)=N/OC(=O)c2cccs2)cc1 (centres undefined),22µM,0,0
Cc1cc(C(=O)Nc2cccc([N+](=O)[O-])c2)c(C)o1,0,-109.0,0
C=C(C)OC(C)=O,0,-,0
COc1cc2c(cc1OC)CN(C(=O)CCCN1C(=O)c3ccccc3C1=O)CC2,0,?,?
CCCc1cc(=O)[nH]c(SCC(=O)N(C)CC(=O)Nc2ccc(C)cc2)n1,0,-115,0
Cc1ccc(C(=O)NCc2ccccn2)cc1Cl,-,-,0
COc1ccc(S(=O)(=O)Nc2ccc(S(=O)(=O)N3CCCC3)cc2)cc1,0,0,0.089µM
O=C(CSCc1c(Cl)cccc1Cl)Nc1nccs1,20µM,0,0
CCCN1CCN(C(=S)Nc2ccccc2C(F)(F)F)CC1,-,0,0
[C-]#[N+]/C(C#N)=C\c1cc(C(C)(C)C)c(O)c(C(C)(C)C)c1,0,-,0
Cc1ccc2nc(SCC(=O)Nc3cc(C(F)(F)F)ccc3N3CCOCC3)[nH]c2c1,0,-104,0
COc1ccc2[nH]c(C)c(C(=O)CN3CCOCC3)c2c1,0,0,?
CC1CC(C)CN(C(=O)COC(=O)CNS(=O)(=O)/C=C/c2ccccc2)C1 (centres undefined),0,0,0
COc1ccc(C(=O)NCc2nnc(SCC(=O)NCc3ccc(F)cc3)o2)cc1,0,0,?
CN(/N=C/c1cccnc1)c1cnc2ccccc2n1,-,-,0
O=C(/C=C/c1ccccc1)c1ccc(NC2=NCCCS2)cc1,14µM,?,0
CCc1ccc(-c2csc3ncn(CC(=O)N4CCOCC4)c(=O)c23)cc1,0,0,0
O=C(OCc1cc2ccccc2[nH]c1=O)c1ccncc1,0,-100.0,0
O=C(Nc1nccs1)c1ccc(NC(=O)C2CC=CCC2C(=O)O)cc1 (centres undefined),-,-,3.98µM
C=C[C@](C)(O)CCC=C(C)C,0,-,0
SMILES,HPGD inh,PNC assembly inh,ALDH1A1 block
CCC(=O)Nc1sc2c(c1C#N)CC(C)(CC)OC2 (centres undefined),39.8µM,0,0
Cc1ccc(N2CSC3=C(C#N)C(c4cccs4)CC(=O)N3C2)cc1 (centres undefined),7.9µM,?,8.9µM
O=C(NC(=S)Nn1cnc2c(cnn2-c2ccccc2)c1=O)c1ccccc1,0,?,18µM
CCCCC(CC)COCCCN (centres undefined),0,-,0
NS(=O)(=O)c1ccc(NC(=O)c2ccccc2Cl)cc1,0,0,0
COC(=O)c1c(NC(=S)Nc2ccc(C(=O)N3CCOCC3)cc2)sc2c1CCC2,-,-,3.5µM
COc1ccc(N2CC(C(=O)Nc3ccc(N4CCOCC4)cc3)CC2=O)cc1 (centres undefined),0,-113,0
Cc1cc(C(=O)CSc2nnnn2C)c(C)n1-c1ccc2c(c1)OCCO2,25.1µM,0,?
CC(C)(C)OC(=O)NCc1nc(N)n[nH]1,0,-100.0,0
CCOc1ccc(/C=C/C2=Cc3c(sc(NC(=O)CSc4n[nH]c(N)n4)c3C#N)C(C)(C)C2)cc1,?,0,25µM
COc1ccccc1CNC(=O)/C=C/c1ccc(S(=O)(=O)N2CCOCC2)cc1,-,-,0
COc1ccc(-c2csc(=Nc3ccccc3)n2CCO)cc1,0,0,0
OB(O)c1cc2ccccc2s1,0,-,0
CC(C(=O)NCc1ccc2c(c1)OCO2)N1c2cccc3cccc(c23)S1(=O)=O (centres undefined),?,0,?
CC(=O)N1CC=CC1(CC(C)C)C(=O)NCc1ccc(C)o1 (centres undefined),0,-,0
CCn1c(SCC(=O)NC(C)(C)C)nnc1-c1ccccn1,0,0,0
Cc1ccc(C#N)c(SCc2ccccc2[N+](=O)[O-])n1,0,0,?
CS(=O)(=O)CCC(C(=O)OCC(=O)c1ccc(Cl)cc1)N1C(=O)c2ccccc2C1=O (centres undefined),0,0,0
O=C(Nc1ccccc1N1CCOCC1)c1ccccc1NS(=O)(=O)c1ccc(F)cc1,0,?,0
CC12C(=O)N(Cc3ccco3)C(=O)C1C1c3ccccc3C2c2ccccc21 (centres undefined),0,0,16µM
Cc1cccc(N(C)S(=O)(=O)c2ccc3c(c2)NC(=O)CC(=O)N3)c1,-,-,0
CCc1nc(SCc2ccc(F)cc2)[nH]c(=O)c1C#N,4.5µM,?,32µM
Cc1cc(NC(=O)Nc2ccc(N(C)C)cc2)c2cc(F)cc(F)c2n1,0,-,0
O=C(Nc1nn[nH]n1)C12CC3CC(CC(C3)C1)C2,0,0,?
Fc1c(F)c(C(F)(F)F)c(F)c(F)c1N/N=C\c1cccs1,0,0,0
SMILES,HPGD inh,PNC assembly inh,ALDH1A1 block
COc1cc(CCN2C(=O)c3cccc4cccc(c34)C2=O)c(S(=O)(=O)N2CCC(C)CC2)cc1OC,?,0,?
Cc1ccc(N2CCN(/N=C/c3ccccc3)CC2)cc1,-,-,0
COc1ccc(OC)c(NC(=O)CSc2nnnn2-c2ccccc2F)c1,0,?,?
Cc1cc(Nc2ccc(Br)cc2F)n2nc(C)nc2n1,0,?,0
CCOc1ccc(NC(=S)NCc2ccco2)cc1,-,-,0
Cc1oncc1C(=O)Nc1ccc(C(F)(F)F)cc1,0,?,0
O=C(c1cccc(F)c1)N1CCC2(CCN(Cc3cc(C(F)(F)F)cc(C(F)(F)F)c3)CC2)CC1,0,-,0
COc1ccccc1/C=C/C=N/n1c(-c2ccncc2)n[nH]c1=S,14µM,?,0
CCOc1cccc(/C(O)=C2/C(=O)C(=O)N(CCN3CCOCC3)C2c2ccncc2)c1 (centres undefined),-,-,22µM
CC1CCCC(NC(=O)CCn2c(=O)oc3ccccc32)C1C (centres undefined),0,?,0
N/C(=N\OC(=O)c1cccs1)c1ccccc1,31.6µM,0,0
O=C(O)C1CC(=O)N(c2ccc(OCc3ccc(Cl)cc3Cl)cc2)C1 (centres undefined),14µM,0,0
CCOC(=O)N1CCN(c2c(NCc3cccs3)c(=O)c2=O)CC1,28.2µM,0,?
COc1cccc(-c2nnc3n2N=C(c2cc(OC)ccc2OC)CS3)c1,28µM,0,0
O=C(NCc1cccs1)C1CCCN(c2nc3ccccc3o2)C1 (centres undefined),0,0,0
CCCC[C@@H]1C[C@H]1C(NC(=O)c1ccco1)c1ccccc1 (some centres undefined),0,-,25µM

# Source: PubChem BioAssay (National Center for Advancing Translational Sciences (NCATS))
